As usually defined, the Inhibition is the change of the read-out against control, counted positive when it falls.

Among the data in ChEMBL document CHEMBL4513142, “CO-ADD screening of Indiana University - Purdue University Indianapolis (USA) compounds” are Inhibition values, retold here.

One experiment deals with Klebsiella pneumoniae. The note with it: Concentration 32 ug.mL-1, ASSAY_TEST Inhibition of Bacterial Growth, detection method Absorption (OD600), MEDIA CAMHB, plate type 384well, NBS, CORNING #3640, time 18 hr.
The test system of another experiment is Cryptococcus neoformans. The conditions noted are these: Concentration 32 ug.mL-1, ASSAY_TEST Inhibition of Fungal Growth, detection method Resazurin, Absorption (OD600-OD570), plate type 384well, NBS, CORNING #3640. In general terms: The colour change of resazurin is a common sign of viable cells or microbes.
Another experiment has as its system Candida albicans. The conditions noted are these: 32 ug/mL.

“And” between values parts separate entries of the source, which are not always exact repeats. Equal values may be shown once. Potency and affinity values are given separately.

Consider `Cc1ccc(C(=O)NC(Cc2ccccc2C#N)C(=O)O)cc1` (configuration not stated), for which the Inhibition with Klebsiella pneumoniae (32 ug/mL) is 10.82% and 9.51%; in the experiment with Cryptococcus neoformans (32 ug/mL) it was -6.48% and -6.82%.
As to `CC(C)C[C@H](NC(=O)c1ccc(Cl)cc1Cl)C(N)=O`, the Inhibition with Klebsiella pneumoniae (32 ug/mL) was 14.05% and -7.39%; in the experiment with Candida albicans, 4.49% and 5.39%; in the experiment on Cryptococcus neoformans (32 ug/mL), -13.33% and -10.52%.
Take `C[C@H](NC(=O)c1ccccc1Cl)C(=O)O`: the Inhibition was -1.23% and -3.38% with Klebsiella pneumoniae (32 ug/mL); 4.87% and 8.5% in the experiment with Candida albicans; -5.22% and -11.03% in the experiment with Cryptococcus neoformans (32 ug/mL).
For the compound `COc1cc(C(=O)N[C@@H](CC(C)C)C(=O)O)ccc1O`, the Inhibition with Klebsiella pneumoniae (32 ug/mL) is 1.29% and 3.72%; in the experiment with Candida albicans it was 4.13% and 6.65%; with Cryptococcus neoformans (32 ug/mL), -7.3% and -10.82%.
As for `Cc1ccc(C(=O)NC(Cc2ccc(F)cc2)C(=O)O)cc1` (configuration not stated), the Inhibition in the experiment with Klebsiella pneumoniae (32 ug/mL) is -11.12% and 7.59%; with Cryptococcus neoformans (32 ug/mL) it was -14.35% and -11.02%.
For `[C-]#[N+]c1ccc(C(=O)NC(Cc2ccc(F)cc2)C(=O)NCCC)cc1` (configuration not stated), the Inhibition with Klebsiella pneumoniae is 14.12%; in the experiment on Candida albicans, 5.24%; in the experiment on Cryptococcus neoformans it was -1.72%.
Turning to `[C-]#[N+]c1ccc(C(=O)NC(CC#C)C(=O)NCCC)cc1` (configuration not stated), the figures for the Inhibition in the experiment on Klebsiella pneumoniae, in the experiment on Candida albicans and with Cryptococcus neoformans were 15.5%, 4.37% and -8.61%, respectively.
Consider `NC(=O)[C@@H]1CCCN1C(=O)c1ccccn1`, for which the Inhibition in the experiment on Klebsiella pneumoniae (32 ug/mL) was 13.57% and 8.38%; with Candida albicans, 8.62% and 7.92%; with Cryptococcus neoformans (32 ug/mL), -5.72% and -3.53%.
